Measured values taken from PubChem BioAssay (NCATS).
Results filed as inconclusive are left out. Entries that show only a call come without a potency. Values without a mark were called inactive. Activity calls are given as the source filed them. Unless noted, the call rests on the fitted dose curve; in most records, active means well fitted curve in the direction sought with a large enough effect; inconclusive means small, poorly fitted or top-dose-only effect, or another doubt; inactive means no such curve, though single readings can be large; an effect the other way counts as inactive or inconclusive.

What was measured:
[1] = qHTS for Inhibitors of Plasmodium falciparum (7G8) proliferation (AID 504316); further: nearly all actives have a fitted effect of over 65% in size; settings: P. falciparum 7G8 in erythrocytes, SYBR Green DNA, 72 h; series mostly up to 6.7 µM
How it was run: (§1)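 Parasite growth measured as SYBR Green DNA fluorescence (ex 485, em 535 nm) after overnight lysis following 72 h culture at 37 °C, 0.3% parasitemia, 2.5% hematocrit. Values normalized against DMSO and 0.29 uM artemisinin controls, with plate-stack correction.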

[2] = qHTS for Inhibitors of Plasmodium falciparum (CP250) proliferation (AID 504320); settings: P. falciparum CP250 in erythrocytes, SYBR Green DNA, 72 h; series mostly up to 6.7 µM
How it was run: as §1

[3] = target: Atrial natriuretic peptide receptor 1 (Homo sapiens) (UniProt P16066); test: Natriuretic polypeptide receptor (hNpr1) antagonism - Pilot CMLD screen (AID 1347052; calls by dose curve;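 further: cGMP level read as GloSensor luciferase luminescence after agonist stimulation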); settings: HEK293 hNpr1 GloSensor cGMP luminescence, ANP-stimulated; series mostly up to 9.22 µM
[4] = qHTS for Inhibitors of Plasmodium falciparum (HB3) proliferation (AID 504318); further: nearly all actives have a fitted effect of over 60% in size; settings: P. falciparum HB3 in erythrocytes, SYBR Green DNA, 72 h; series mostly up to 7.21 µM
How it was run: as §1
Potency means the concentration at half of the fitted maximal effect.

Chain of Atrial natriuretic peptide receptor 1 (Homo sapiens) (P16066 whole entry, looked up): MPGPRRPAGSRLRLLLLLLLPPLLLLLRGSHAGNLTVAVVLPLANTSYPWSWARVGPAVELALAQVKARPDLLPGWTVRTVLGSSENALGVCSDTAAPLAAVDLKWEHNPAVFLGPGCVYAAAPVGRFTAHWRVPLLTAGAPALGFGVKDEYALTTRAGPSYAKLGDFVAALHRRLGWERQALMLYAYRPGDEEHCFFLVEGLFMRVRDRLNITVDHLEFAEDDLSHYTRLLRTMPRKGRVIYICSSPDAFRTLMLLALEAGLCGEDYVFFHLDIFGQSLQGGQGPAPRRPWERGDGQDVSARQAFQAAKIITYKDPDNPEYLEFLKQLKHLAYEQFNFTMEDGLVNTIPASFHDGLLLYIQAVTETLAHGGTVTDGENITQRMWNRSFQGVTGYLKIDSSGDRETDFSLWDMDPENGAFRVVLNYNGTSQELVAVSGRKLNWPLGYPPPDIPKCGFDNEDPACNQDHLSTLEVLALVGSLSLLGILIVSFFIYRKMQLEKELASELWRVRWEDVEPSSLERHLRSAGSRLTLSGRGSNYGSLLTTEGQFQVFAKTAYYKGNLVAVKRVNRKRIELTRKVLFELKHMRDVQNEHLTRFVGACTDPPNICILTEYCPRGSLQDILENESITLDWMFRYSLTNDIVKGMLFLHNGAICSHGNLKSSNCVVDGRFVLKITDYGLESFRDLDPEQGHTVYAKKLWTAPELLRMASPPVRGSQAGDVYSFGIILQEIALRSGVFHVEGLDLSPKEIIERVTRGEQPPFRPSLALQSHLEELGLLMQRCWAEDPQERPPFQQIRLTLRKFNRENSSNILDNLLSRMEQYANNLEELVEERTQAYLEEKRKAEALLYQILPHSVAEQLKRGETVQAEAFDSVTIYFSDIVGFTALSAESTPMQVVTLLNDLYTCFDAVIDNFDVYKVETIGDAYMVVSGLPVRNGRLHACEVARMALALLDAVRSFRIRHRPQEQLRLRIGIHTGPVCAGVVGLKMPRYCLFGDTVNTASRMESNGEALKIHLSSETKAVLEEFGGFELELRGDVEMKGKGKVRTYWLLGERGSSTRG

SMILES | Potency [1] | Potency [2] | Potency [3] | Potency [4]
C=CC[C@@H]1C=C[C@H](ON=C(C)CCN2CCc3nc(CC)c(CC)cc3C2)[C@H](CO)O1 | 1690 nM (active) | inactive | inactive | –
C=C(C)C(=O)OC[C@H]1CN2[C@H](c3ccc(Br)cc3)[C@H](C)CC[C@H]2C(=O)O1 | inactive | 1510 nM (active) | inactive | –
CCc1cc2c(nc1CC)CCN(CCC(C)=NO[C@@H](C)c1cn([C@H](CO)Cc3ccccc3)nn1)C2 | 1690 nM (active) | inactive | inactive | –
COC(=O)c1c(C(=O)OC)c2c3cc(OC)c(OC)cc3cc([Si](C)(C)C)n2c1C(=O)OC | 1510 nM (active) | inactive | inactive | 2130 nM (active)
c1ccc(C2NCCc3c2[nH]c2ccccc32)cc1 (stereo unspecified) | inactive | inactive | inactive | –
C[C@H]1CC[C@H]2C(=O)N(Cc3ccc(Cl)cc3)C[C@@H](O)CN2[C@H]1c1ccc(Br)cc1 | 1690 nM (active) | inactive | inactive | –
COc1ccc(COC(=O)NN=C2C[C@@H](O)[C@@H](O)[C@@H]3[C@H]4C(=O)N(c5cccc(Oc6ccccc6)c5)C(=O)[C@@H]4CC[C@H]23)cc1 | inactive | inactive | inactive | inactive
C=COC[C@H]1CN2[C@H](c3ccc(Br)cc3)[C@H](C)CC[C@H]2C(=O)O1 | inactive | 1900 nM (active) | inactive | –
COc1ccc(-c2nc3c(c4c2C[C@H](c2ccccc2)OC4)CN(C(=O)N[C@@H](C)C(=O)OC(C)C)CC3)c(C)c1 | 1510 nM (active) | inactive | inactive | 1650 nM (active)
O=C1[C@@H]2[C@H]3[C@H](O)[C@H](O)CC(=NOC[C@@H](O)COCc4ccco4)[C@H]3CC[C@H]2C(=O)N1c1ccc(F)cc1F | inactive | inactive | inactive | inactive
CCN1C(=NCc2cc(OC)c(OC)c(OC)c2)NC(c2cccc(F)c2)C(C(=O)OC)=C1C (stereo unspecified) | 849 nM (active) | inactive | inactive | –
COC(=O)CC1OC1[C@H](C)[C@@H](OC)C(C)C (stereo partly specified) | 1690 nM (active) | inactive | inactive | –
N#Cc1ccc2c(c1)C[C@]1(CCCCN3C(=O)c4ccccc4C3=O)Oc3c(c(=O)oc4ccc(F)cc34)[C@@H]2O1 | 1510 nM (active) | inactive | inactive | –
CC(C)OC(=O)[C@H](C)NC(=O)N1CCc2nc(COc3ccccc3)c3c(c2C1)CO[C@@H](C)C3 | 1350 nM (active) | inactive | inactive | 2620 nM (active)
O=C1c2ccccc2C(=O)N1CCCC[C@]12Cc3ccccc3[C@H](O1)c1c(c3ccccc3oc1=O)O2 | 1510 nM (active) | 1690 nM (active) | inactive | –
COc1ccc([C@]23Cc4cc(OC)c(OC)cc4[C@H](O2)C2=C(CCCC2=O)O3)cc1 | 1510 nM (active) | inactive | inactive | –
N#Cc1ccc2c(c1)C[C@]1(CCCCN3C(=O)c4ccccc4C3=O)Oc3c(c(=O)oc4ccccc34)[C@H]2O1 | 1510 nM (active) | inactive | inactive | –
CC(=O)OC[C@H]1O[C@H](CCON=C(C)CCN2CCc3nc(-c4ccccc4)c(-c4ccccc4)cc3C2)C=C[C@H]1OC(C)=O | 1510 nM (active) | inactive | inactive | –
C=CCOC(=O)N[C@@H](CC(C)C)C(C(=O)OC)=C(C)NCc1ccccc1 | inactive | inactive | inactive | inactive
CC1(C)CC(=O)C2=C(C1)O[C@@]1(CCCCN3C(=O)c4ccccc4C3=O)Cc3c(ccc4ccccc34)[C@H]2O1 | 1510 nM (active) | inactive | inactive | –
COc1cc2c(cc1OC)[C@@H]1O[C@](c3ccsc3)(C2)Oc2cc(C)n(Cc3ccccc3)c(=O)c21 | 1510 nM (active) | inactive | 531 nM (active) | –
C=CC[C@](C)(O)c1ccccc1 | 1510 nM (active) | inactive | inactive | –
COCCN1C(=O)C2=C(C1=O)C1N(C)c3ccccc3[C@@]13C[C@@H](CO)N(S(=O)(=O)c1ccc(OC)cc1)C3=N2 (stereo partly specified) | inactive | inactive | inactive | inactive
